# Measurements reported in PubChem BioAssay (NCI).
# About 83,000 compounds went through this panel and 20% of them were active in at least one assay; those are over-represented in the sample as a whole.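 Single-dose data. Exposure time 48 hours. Values below 10 considered active.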 Calls of active or inactive are those of the source.
# Tested on: UO-31 renal
# Test: NCI-60 one-dose screen, 48 h (100 = growth as untreated, 0 = no growth, -100 = all killed)
# Settings: 10 µM unless noted
row,Structure (SMILES),growth
1,COc1ccc(Cn2cc3c(c2-c2ccccc2)CCc2cnoc2-3)cc1OC,35.3% (inactive)
2,Cc1ccc2c(O)c(O)cc(NC(C)CCCN)c2n1 (stereo not given),96.8% (inactive)
3,CC(C)(C)c1ccc([I+]c2ccc(C(C)(C)C)cc2)cc1,62.8% (inactive)
4,COC(=O)/C(Br)=C/c1c[nH]c2ccc(Br)cc12,46.7% (inactive)
5,COC(=O)c1ccc2[nH]c(O)c(C(=Nc3ccc(N(C)C(=O)CN4CCN(C)CC4)cc3)c3cccc(OC)c3)c2c1,20.2% (inactive)
6,C#CCCCCCCC[C@@H]1OC(=O)[C@H]([C@@H](C)CC)NC(=O)[C@@H]([C@@H](C)CC)NC(=O)CC(=O)[C@@H]1C,60.9% (inactive)
7,COC(=O)c1ccc2[nH]c(O)c(C(=Nc3ccc(N(C)C(=O)CN4CCN(C)CC4)cc3)c3ccc(C)cc3)c2c1,-81.2% (active)
8,COC(=O)C(C)[C@H]1CC[C@@H]2[C@]1(C)CC=C1[C@]23C=C[C@]2(C[C@@H](OC(C)=O)CC[C@]12C)C(C(=O)OC)C3C(=O)OC (stereo not given in full),86.7% (inactive)
9,Cc1nc2c(nnn2-c2ccccc2)c2nc(-c3ccccc3)oc(=O)c12,86.5% (inactive)
10,CC(O)C(N)=O (stereo not given),97% (inactive)
11,Nc1nc2c(c3cnccc13)C(c1cccc(Cl)c1)Cc1cnccc1-2 (stereo not given),26.1% (inactive)
12,CC(=O)OCC1O[C@@H](OC(C)=O)[C@@H](NC(=O)NS(=O)(=O)c2ccccc2)C(OC(C)=O)[C@@H]1OC(C)=O (stereo not given in full),90.9% (inactive)
13,CCOC(=O)c1ccc2n1CCCc1cnc(NC(C)=O)nc1-2,89.5% (inactive)
14,CCCCCCCCCCCCCCCCCC1=NCCN1CCNC(C)=O,83.2% (inactive)
15,Clc1ccc(N/N=C(/c2ccccc2)c2ccccn2)nc1,28.3% (inactive)
16,COc1ccc(-n2nnnc2-c2cn[nH]c2C(F)(F)F)cc1,92.9% (inactive)
17,COc1cc2ncnc(-n3ncc4cc(NC(=O)Nc5ccc(Cl)c(Cl)c5)ccc43)c2cc1OC,-17.2% (active)
18,CCOC(=O)c1c(C)oc2ncnc(Nc3ccc(C(=O)NCCc4ccccc4)cc3)c12,97.4% (inactive)
19,CC(=O)/C(=C/c1ccc(-c2ccccc2)cc1)C(=O)c1ccccc1,76.3% (inactive)
20,N=C(N)c1ccc(-c2ccc(-c3ccc(F)cc3)s2)cc1,-88.4% (active)

row,Structure (SMILES),growth
1,NC(=O)CC(NC(=O)COc1ccc(Cl)cc1Cl)C(=O)O (stereo not given),95.6% (inactive)
2,Cc1nc(NC(=O)NC2CCCCC2)sc1C(=O)NN,84% (inactive)
3,CCOC(=O)C1=C(C(F)(F)F)NC(=S)NC1CN1C(=O)c2ccccc2C1=O (stereo not given),98.1% (inactive)
4,NC(=O)c1c(Nc2ccccc2)nn2cc(-c3nc4ccccc4s3)c(N)nc12,81.3% (inactive)
5,O=C(/C=C/c1ccc(Br)cc1)c1ccccc1,80.3% (inactive)
6,Cc1c(O)c(N=Nc2ccc(C(=O)O)c(O)c2)c2ccccc2c1O,74.3% (inactive)
7,COc1ccc2c(c1)/C(=C/c1c(-c3cc(OC)c(OC)c(OC)c3)nc3sccn13)C(=O)N2,77.8% (inactive)
8,CCOC(=O)c1cc(C(=O)c2ccc(Br)cc2)n2cc(C)cc(C)c12,86.8% (inactive)
9,COc1cccc(Cn2cc3c(c2)-c2oncc2CC3)c1,38.8% (inactive)
10,CCCCCSc1ccc2nc(NC(=O)OCC)sc2c1,38.3% (inactive)
11,COc1ccc(C2C3(C#N)C(N)=NC(=C(C#N)C#N)C23C#N)cc1OC (stereo not given),91% (inactive)
12,CCCCCCCCCCCCCCCC[n+]1cccc(C#N)c1,67.6% (inactive)
13,CC(C)OC(=O)c1ccc2n1CCCc1cnc(Nc3ccccc3)nc1-2,64.2% (inactive)
14,COc1cc(Cn2ccc3c2-c2oncc2CC3)cc(OC)c1,28.8% (inactive)
15,COC(=O)c1ccc(C(=Nc2ccc(N(C)C(=O)CN3CCN(C)CC3)cc2)c2c(O)[nH]c3ccc(C(=O)OC)cc23)cc1,38.3% (inactive)
16,COc1cccc2c1nc1cccc(OC)c1[n+]2[O-],-0.522% (active)
17,CC(=O)NNC(=O)c1sc(NC(C)=O)nc1C,89.1% (inactive)
18,CCOC(=O)NNc1[nH]c(-c2ccc(OC)cc2)cc1C#N,87.8% (inactive)
19,COc1cc(N)c2nccc(C)c2c1OC,164% (inactive)
20,CCOC(=O)c1c2c(cn1Cc1ccccc1)-c1oncc1CC2,48.7% (inactive)

# Tested on: TK-10 renal
# Test: as above
# Settings: 10 µM unless noted
row,Structure (SMILES),growth
1,COc1ccc(Cn2cc3c(c2-c2ccccc2)CCc2cnoc2-3)cc1OC,70.4% (inactive)
2,Cc1ccc2c(O)c(O)cc(NC(C)CCCN)c2n1 (stereo not given),104% (inactive)
3,CC(C)(C)c1ccc([I+]c2ccc(C(C)(C)C)cc2)cc1,23.5% (inactive)
4,COC(=O)/C(Br)=C/c1c[nH]c2ccc(Br)cc12,78.3% (inactive)
5,COC(=O)c1ccc2[nH]c(O)c(C(=Nc3ccc(N(C)C(=O)CN4CCN(C)CC4)cc3)c3cccc(OC)c3)c2c1,0.964% (active)
6,C#CCCCCCCC[C@@H]1OC(=O)[C@H]([C@@H](C)CC)NC(=O)[C@@H]([C@@H](C)CC)NC(=O)CC(=O)[C@@H]1C,141% (inactive)
7,COC(=O)c1ccc2[nH]c(O)c(C(=Nc3ccc(N(C)C(=O)CN4CCN(C)CC4)cc3)c3ccc(C)cc3)c2c1,-82.7% (active)
8,COC(=O)C(C)[C@H]1CC[C@@H]2[C@]1(C)CC=C1[C@]23C=C[C@]2(C[C@@H](OC(C)=O)CC[C@]12C)C(C(=O)OC)C3C(=O)OC (stereo not given in full),109% (inactive)
9,Cc1nc2c(nnn2-c2ccccc2)c2nc(-c3ccccc3)oc(=O)c12,104% (inactive)
10,CC(O)C(N)=O (stereo not given),108% (inactive)
11,Nc1nc2c(c3cnccc13)C(c1cccc(Cl)c1)Cc1cnccc1-2 (stereo not given),23.9% (inactive)
12,CC(=O)OCC1O[C@@H](OC(C)=O)[C@@H](NC(=O)NS(=O)(=O)c2ccccc2)C(OC(C)=O)[C@@H]1OC(C)=O (stereo not given in full),98.6% (inactive)
13,CCOC(=O)c1ccc2n1CCCc1cnc(NC(C)=O)nc1-2,107% (inactive)
14,CCCCCCCCCCCCCCCCCC1=NCCN1CCNC(C)=O,103% (inactive)
15,Clc1ccc(N/N=C(/c2ccccc2)c2ccccn2)nc1,37.3% (inactive)
16,COc1ccc(-n2nnnc2-c2cn[nH]c2C(F)(F)F)cc1,113% (inactive)
17,COc1cc2ncnc(-n3ncc4cc(NC(=O)Nc5ccc(Cl)c(Cl)c5)ccc43)c2cc1OC,-14.1% (active)
18,CCOC(=O)c1c(C)oc2ncnc(Nc3ccc(C(=O)NCCc4ccccc4)cc3)c12,102% (inactive)
19,CC(=O)/C(=C/c1ccc(-c2ccccc2)cc1)C(=O)c1ccccc1,103% (inactive)
20,N=C(N)c1ccc(-c2ccc(-c3ccc(F)cc3)s2)cc1,-79.9% (active)

row,Structure (SMILES),growth
1,NC(=O)CC(NC(=O)COc1ccc(Cl)cc1Cl)C(=O)O (stereo not given),103% (inactive)
2,Cc1nc(NC(=O)NC2CCCCC2)sc1C(=O)NN,-14.2% (active)
3,CCOC(=O)C1=C(C(F)(F)F)NC(=S)NC1CN1C(=O)c2ccccc2C1=O (stereo not given),107% (inactive)
4,NC(=O)c1c(Nc2ccccc2)nn2cc(-c3nc4ccccc4s3)c(N)nc12,124% (inactive)
5,O=C(/C=C/c1ccc(Br)cc1)c1ccccc1,64% (inactive)
6,Cc1c(O)c(N=Nc2ccc(C(=O)O)c(O)c2)c2ccccc2c1O,116% (inactive)
7,COc1ccc2c(c1)/C(=C/c1c(-c3cc(OC)c(OC)c(OC)c3)nc3sccn13)C(=O)N2,102% (inactive)
8,CCOC(=O)c1cc(C(=O)c2ccc(Br)cc2)n2cc(C)cc(C)c12,114% (inactive)
9,COc1cccc(Cn2cc3c(c2)-c2oncc2CC3)c1,69.4% (inactive)
10,CCCCCSc1ccc2nc(NC(=O)OCC)sc2c1,49.7% (inactive)
11,COc1ccc(C2C3(C#N)C(N)=NC(=C(C#N)C#N)C23C#N)cc1OC (stereo not given),114% (inactive)
12,CCCCCCCCCCCCCCCC[n+]1cccc(C#N)c1,69.3% (inactive)
13,CC(C)OC(=O)c1ccc2n1CCCc1cnc(Nc3ccccc3)nc1-2,85.3% (inactive)
14,COc1cc(Cn2ccc3c2-c2oncc2CC3)cc(OC)c1,61.7% (inactive)
15,COC(=O)c1ccc(C(=Nc2ccc(N(C)C(=O)CN3CCN(C)CC3)cc2)c2c(O)[nH]c3ccc(C(=O)OC)cc23)cc1,51.7% (inactive)
16,COc1cccc2c1nc1cccc(OC)c1[n+]2[O-],75.8% (inactive)
17,CC(=O)NNC(=O)c1sc(NC(C)=O)nc1C,95.2% (inactive)
18,CCOC(=O)NNc1[nH]c(-c2ccc(OC)cc2)cc1C#N,92.7% (inactive)
19,COc1cc(N)c2nccc(C)c2c1OC,116% (inactive)
20,CCOC(=O)c1c2c(cn1Cc1ccccc1)-c1oncc1CC2,77.4% (inactive)
